Measured values published in the supplement of paper PMC11732987, “Enantioselective OTUD7B fragment discovery through chemoproteomics screening and high-throughput optimisation” (Communications Chemistry, 2025).

Assays:
Experiment in all cases: log2 ratio of Biotin-Ahx-Ub-VS probe labelling (fragment/DMSO); higher = less target engagement (more negative = stronger competition), active = hit call of the paper (q ≤ 0.05, log2 ratio ≤ -1)
Conditions in all cases: compound concentration: 200 uM; treatment time: 3 h
ALG13 = molecular target: T1, ALG13 (UniProt Q9NP73)
T1 sequence (whole entry): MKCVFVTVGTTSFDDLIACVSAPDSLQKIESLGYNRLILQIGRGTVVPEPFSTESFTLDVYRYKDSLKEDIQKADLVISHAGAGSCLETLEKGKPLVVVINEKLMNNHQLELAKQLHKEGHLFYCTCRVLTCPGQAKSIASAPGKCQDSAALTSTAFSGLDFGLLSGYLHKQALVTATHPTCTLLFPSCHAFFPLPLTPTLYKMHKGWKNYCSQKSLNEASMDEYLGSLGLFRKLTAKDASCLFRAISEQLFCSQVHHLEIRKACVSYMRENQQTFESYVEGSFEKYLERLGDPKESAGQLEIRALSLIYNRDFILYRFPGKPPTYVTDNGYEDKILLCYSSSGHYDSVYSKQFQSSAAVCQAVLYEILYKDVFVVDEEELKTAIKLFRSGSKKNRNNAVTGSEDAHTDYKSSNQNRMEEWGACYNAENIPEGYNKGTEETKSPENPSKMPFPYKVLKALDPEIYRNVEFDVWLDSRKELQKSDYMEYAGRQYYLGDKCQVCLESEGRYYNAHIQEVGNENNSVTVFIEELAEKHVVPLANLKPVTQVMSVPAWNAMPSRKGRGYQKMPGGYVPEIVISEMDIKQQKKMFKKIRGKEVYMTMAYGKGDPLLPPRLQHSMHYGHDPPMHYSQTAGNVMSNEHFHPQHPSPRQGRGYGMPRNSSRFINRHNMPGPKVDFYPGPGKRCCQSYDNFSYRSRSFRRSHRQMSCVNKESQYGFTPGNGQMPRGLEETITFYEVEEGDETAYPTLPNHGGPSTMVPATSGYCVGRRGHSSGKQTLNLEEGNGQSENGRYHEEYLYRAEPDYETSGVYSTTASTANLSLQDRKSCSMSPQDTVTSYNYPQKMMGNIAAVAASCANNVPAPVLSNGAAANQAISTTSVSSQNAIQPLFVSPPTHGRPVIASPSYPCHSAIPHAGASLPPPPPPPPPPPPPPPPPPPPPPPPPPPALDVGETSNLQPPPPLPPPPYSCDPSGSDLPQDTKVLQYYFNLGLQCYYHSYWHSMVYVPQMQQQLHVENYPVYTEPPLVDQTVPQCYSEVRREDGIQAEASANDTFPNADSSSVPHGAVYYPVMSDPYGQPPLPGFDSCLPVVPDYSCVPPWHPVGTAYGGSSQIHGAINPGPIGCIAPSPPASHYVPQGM
Outline: (§1)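 Triplicate samples of HEK293T lysate, 495 µg each, received fragment at 200 µM or vehicle for 3 h, followed by Biotin-Ahx-Ub-VS (0.5 µM final) for 1 h. After NeutrAvidin enrichment of labelled DUBs and LysC/trypsin digestion, peptides were run by diaPASEF LC-MS/MS. The values are average log2 fragment/vehicle ratios from global-median-normalised Spectronaut label-free quantities, tested by unpaired t-test on proteins having ≥2 unique peptides.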

ATXN3 = ATXN3 (UniProt P54252)
ATXN3, sequence (P54252 whole entry): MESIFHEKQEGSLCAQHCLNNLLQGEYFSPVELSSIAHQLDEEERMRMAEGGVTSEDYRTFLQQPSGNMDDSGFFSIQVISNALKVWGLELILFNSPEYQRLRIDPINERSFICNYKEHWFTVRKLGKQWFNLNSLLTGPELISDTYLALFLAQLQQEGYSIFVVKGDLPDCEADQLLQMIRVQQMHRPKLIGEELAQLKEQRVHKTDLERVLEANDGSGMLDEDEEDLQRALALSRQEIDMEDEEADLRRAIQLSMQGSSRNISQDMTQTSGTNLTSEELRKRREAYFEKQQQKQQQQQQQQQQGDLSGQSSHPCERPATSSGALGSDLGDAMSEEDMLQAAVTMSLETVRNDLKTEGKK
Outline: as §1

BAP1 = molecular target: T2, BAP1 (UniProt Q92560)
T2 sequence (whole entry): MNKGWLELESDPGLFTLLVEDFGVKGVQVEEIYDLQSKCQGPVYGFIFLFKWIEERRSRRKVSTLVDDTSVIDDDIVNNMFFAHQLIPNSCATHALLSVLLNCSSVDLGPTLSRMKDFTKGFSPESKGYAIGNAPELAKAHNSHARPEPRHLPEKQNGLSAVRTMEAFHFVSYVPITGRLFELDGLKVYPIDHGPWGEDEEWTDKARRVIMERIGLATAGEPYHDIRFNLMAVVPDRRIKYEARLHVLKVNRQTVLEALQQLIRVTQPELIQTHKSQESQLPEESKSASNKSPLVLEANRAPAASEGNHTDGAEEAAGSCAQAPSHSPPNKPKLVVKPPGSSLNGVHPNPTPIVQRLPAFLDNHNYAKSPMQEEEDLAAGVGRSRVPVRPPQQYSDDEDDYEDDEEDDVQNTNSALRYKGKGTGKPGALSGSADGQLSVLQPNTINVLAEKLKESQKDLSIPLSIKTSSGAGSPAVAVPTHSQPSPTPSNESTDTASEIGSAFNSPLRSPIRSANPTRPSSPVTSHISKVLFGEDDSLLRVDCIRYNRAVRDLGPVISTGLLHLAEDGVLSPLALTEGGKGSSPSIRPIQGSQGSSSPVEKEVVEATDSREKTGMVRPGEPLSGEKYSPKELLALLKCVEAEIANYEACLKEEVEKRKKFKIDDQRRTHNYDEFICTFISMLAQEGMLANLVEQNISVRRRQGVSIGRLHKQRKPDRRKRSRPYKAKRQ
Outline: as §1

EIF3F = EIF3F (UniProt O00303)
EIF3F, sequence (O00303 whole entry): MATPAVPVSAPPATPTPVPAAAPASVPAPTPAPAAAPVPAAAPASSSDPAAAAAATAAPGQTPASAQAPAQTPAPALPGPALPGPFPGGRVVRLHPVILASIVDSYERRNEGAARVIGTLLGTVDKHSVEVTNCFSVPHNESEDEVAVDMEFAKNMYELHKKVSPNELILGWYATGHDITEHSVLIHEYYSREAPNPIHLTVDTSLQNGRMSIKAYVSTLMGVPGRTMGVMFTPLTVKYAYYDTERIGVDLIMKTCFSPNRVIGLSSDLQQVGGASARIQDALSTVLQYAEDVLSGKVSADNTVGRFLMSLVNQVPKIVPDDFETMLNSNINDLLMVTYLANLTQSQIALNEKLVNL
Outline: as §1

EIF3H = EIF3H (UniProt O15372)
EIF3H, sequence (O15372 whole entry): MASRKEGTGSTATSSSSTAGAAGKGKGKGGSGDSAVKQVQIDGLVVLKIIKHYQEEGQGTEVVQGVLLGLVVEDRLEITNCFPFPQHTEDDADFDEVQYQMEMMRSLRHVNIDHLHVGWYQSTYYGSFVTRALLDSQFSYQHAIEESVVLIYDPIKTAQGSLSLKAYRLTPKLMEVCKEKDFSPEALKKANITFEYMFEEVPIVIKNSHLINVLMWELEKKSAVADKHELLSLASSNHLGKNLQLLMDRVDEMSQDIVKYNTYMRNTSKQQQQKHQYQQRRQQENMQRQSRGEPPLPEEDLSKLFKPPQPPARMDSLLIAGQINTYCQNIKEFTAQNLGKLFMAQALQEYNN
Outline: as §1

FAM105A = molecular target: T3, FAM105A (UniProt Q9NUU6)
T3 sequence (whole entry): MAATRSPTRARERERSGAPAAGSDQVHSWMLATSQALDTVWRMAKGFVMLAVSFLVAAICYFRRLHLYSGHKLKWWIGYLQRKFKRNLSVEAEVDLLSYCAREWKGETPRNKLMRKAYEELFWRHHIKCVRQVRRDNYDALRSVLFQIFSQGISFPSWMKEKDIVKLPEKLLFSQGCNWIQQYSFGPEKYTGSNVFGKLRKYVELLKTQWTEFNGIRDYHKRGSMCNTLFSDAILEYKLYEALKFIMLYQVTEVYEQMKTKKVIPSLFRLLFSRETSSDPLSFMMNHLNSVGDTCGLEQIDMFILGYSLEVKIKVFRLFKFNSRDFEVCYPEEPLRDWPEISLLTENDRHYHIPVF
Outline: as §1

OTUB1 = OTUB1 (UniProt Q96FW1)
OTUB1, sequence (Q96FW1 whole entry): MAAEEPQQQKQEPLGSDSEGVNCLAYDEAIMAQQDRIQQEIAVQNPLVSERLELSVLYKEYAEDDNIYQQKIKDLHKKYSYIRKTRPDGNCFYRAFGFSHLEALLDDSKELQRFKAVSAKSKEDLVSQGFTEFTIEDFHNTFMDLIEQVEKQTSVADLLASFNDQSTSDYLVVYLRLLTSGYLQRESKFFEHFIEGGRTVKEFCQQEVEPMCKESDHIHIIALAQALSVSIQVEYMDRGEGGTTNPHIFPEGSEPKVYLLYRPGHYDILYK
Outline: as §1

OTUD4 = molecular target: T4, OTUD4 (UniProt Q01804)
T4 sequence (whole entry): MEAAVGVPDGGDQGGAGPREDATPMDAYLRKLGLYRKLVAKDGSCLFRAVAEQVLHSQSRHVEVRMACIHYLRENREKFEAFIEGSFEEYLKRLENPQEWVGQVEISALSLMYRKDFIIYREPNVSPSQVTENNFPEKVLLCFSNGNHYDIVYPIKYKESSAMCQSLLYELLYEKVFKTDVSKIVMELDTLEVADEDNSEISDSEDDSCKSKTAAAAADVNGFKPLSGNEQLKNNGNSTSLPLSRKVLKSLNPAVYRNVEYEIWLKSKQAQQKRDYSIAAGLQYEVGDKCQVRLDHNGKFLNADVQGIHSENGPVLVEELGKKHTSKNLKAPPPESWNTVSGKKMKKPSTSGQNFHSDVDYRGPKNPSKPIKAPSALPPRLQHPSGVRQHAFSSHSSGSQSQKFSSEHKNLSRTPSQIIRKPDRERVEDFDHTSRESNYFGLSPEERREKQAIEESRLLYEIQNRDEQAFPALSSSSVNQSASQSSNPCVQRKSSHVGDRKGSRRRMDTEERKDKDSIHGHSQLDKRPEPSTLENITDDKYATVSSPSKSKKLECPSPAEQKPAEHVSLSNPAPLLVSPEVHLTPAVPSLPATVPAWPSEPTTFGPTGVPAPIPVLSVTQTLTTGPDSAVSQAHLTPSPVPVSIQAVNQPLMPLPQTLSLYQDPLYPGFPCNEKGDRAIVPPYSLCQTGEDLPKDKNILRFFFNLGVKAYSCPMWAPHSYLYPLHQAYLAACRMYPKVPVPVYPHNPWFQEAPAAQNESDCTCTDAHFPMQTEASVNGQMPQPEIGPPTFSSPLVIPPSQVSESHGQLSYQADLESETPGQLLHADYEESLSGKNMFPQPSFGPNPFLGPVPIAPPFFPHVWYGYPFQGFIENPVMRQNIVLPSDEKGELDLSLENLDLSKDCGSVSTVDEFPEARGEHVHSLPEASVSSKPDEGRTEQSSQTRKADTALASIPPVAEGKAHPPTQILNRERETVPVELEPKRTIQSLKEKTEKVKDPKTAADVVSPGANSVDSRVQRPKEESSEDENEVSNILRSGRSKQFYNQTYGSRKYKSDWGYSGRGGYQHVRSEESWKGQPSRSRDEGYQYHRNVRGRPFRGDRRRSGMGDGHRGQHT
Outline: as §1

OTUD5 = molecular target: T5, OTUD5 (UniProt Q96G74)
T5 sequence (whole entry): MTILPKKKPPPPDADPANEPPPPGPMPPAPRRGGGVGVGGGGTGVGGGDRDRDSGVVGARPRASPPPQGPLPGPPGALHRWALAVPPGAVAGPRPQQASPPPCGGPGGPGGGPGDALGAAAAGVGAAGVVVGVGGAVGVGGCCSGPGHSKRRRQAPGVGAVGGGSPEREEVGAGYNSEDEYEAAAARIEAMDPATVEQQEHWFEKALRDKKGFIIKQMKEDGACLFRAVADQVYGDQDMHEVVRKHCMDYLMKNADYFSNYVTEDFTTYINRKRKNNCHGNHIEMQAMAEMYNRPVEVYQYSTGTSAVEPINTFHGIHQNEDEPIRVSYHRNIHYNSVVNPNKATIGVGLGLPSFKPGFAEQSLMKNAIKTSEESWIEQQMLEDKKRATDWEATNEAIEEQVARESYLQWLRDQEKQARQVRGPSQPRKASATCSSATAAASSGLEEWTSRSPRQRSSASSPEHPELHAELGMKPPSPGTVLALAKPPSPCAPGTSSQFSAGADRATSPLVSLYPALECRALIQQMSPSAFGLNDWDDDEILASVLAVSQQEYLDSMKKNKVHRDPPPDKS
Outline: as §1

Measured: log2 ratio of Biotin-Ahx-Ub-VS probe labelling

Cc1cc(CC(C)NC(=O)CCl)n[nH]1 (centres undefined)
inactive: ALG13 0.0722 | ATXN3 -0.115 | BAP1 -0.509 | EIF3F -0.138 | EIF3H -0.131 | FAM105A 0.19 | OTUB1 0.11 | OTUD4 -0.115 | OTUD5 -0.0107
